# The source made the active and inactive calls. The calls were made as follows: active = hit-call score of the fitted dose curve at least 0.9, where 1 is the maximum; inactive = score below 0.9.
# Test: ATG_ERE_CIS: Attagene CIS-FACTORIAL HepG2 Assay for Estrogen Response Element (ERE) (AID 2282940)
# Details: HepG2 ERE cis-reporter, Attagene RNA transcript; actives raise or lower the signal
# Experimental: ATG_CIS is a cell-based, multiplexed-readout assay that uses HepG2, a human liver cell line, with measurements taken at 24 hours after chemical dosing in a 24-well plate.ATG_ERE_CIS is one of 52 assay component(s) measured or calculated from the ATG_CIS assay. It is designed to make measurements of mRNA induction, a form of inducible reporter, as detected with fluorescence intensity signals by Reverse transcription polymerase chain reaction (RT-PCR) and Capillary electrophoresis technology.Data from the assay component ATG_ERE_CIS was analyzed into 1 assay endpoint. This assay endpoint, ATG_ERE_CIS, was analyzed with bidirectional fitting relative to DMSO as the negative control and baseline of activity. Using a type of inducible reporter, measures of mRNA for gain or loss-of-signal activity can be used to understand the reporter gene at the transcription factor-level as they relate to the gene ESR1. Furthermore, this assay endpoint can be referred to as a primary readout, because this assay has produced multiple assay endpoints where this one serves a reporter gene function. To generalize the intended target to other relatable targets, this assay endpoint is annotated to the nuclear receptor intended target family, where the subfamily is steroidal.
# Human liver HepG2 cells are transiently transfected with multiple reporter transcription units (MRTUs) in 6-well plates using FuGene 6 reagent (Roche; 3 ml FuGene/1 mg DNA). The MRTU constructs are regulated by a cis-regulating element (promoter). […] A major difference between the CIS and TRANS system is that in CIS activities of endogenous TFs are measured, whereas the TRANS assay evaluates changes in activities of exogenous, chimeric NR-Gal4 proteins. […] At the end of 24 hour incubation, total RNA was isolated using TriZol reagent (Invitrogen). The isolated RNA is then reverse-transcribed using oligo(dT) primer and Mo-MLV reverse transcriptase (Invitrogen) with DNAse I (Ambion) treatment for 30 min. The one-tenth of the produced cDNA was amplified by PCR using Taq DNA polymerase (Invitrogen) and two reporter sequence-specific primers. The PCR products were fluorescently labeled by primer extension with 6-arboxyfluorescein (6-FAM) 5'-labeled reporter sequence-specific primer (2 min at 95 C, 20 s at 68 C and 10 min at 72 C) and these products were digested with 5U of HpaI (New England Biolabs) for 2h at 37 C. The fragments were purified using Qiaquick PCR columns (Qiagen), analyzed on an ABI 3130xL genetic analyzer (Applied Biosystems) with peak positions identified by using a set of X-rhodamine (ROX)-labeled MapMarker1000 molecular weight standards (BioVentures). The raw capillary electrophoresis data was processed using Attagraph software (Attagene).
SMILES,outcome,AC50
OCC(c1ccc(Cl)cc1)c1ccc(Cl)cc1,inactive,–
CN(CCCC(O)c1cccnc1)N=O (stereo not given),inactive,–
CC(c1ccc(O)cc1)c1ccc(O)cc1,–,0.701 µM (active)
C#CCOC(=O)/C=C(C)/C=C/CC(C)CCCC(C)C (stereo not given),inactive,–
CCOP(=S)(OCC)Oc1ccc(Cl)cc1Cl,–,10.1 µM (active)
Fc1cccc(Cl)c1CCl,inactive,–
CCN(CC)C(=O)C(Cl)=C(C)OP(=O)(OC)OC,inactive,–
C=CC(=O)OCC(COC(=O)C=C)(COC(=O)C=C)COC(=O)C=C,inactive,–
BrCC(Br)c1ccccc1 (stereo not given),inactive,–
C=CCOC(F)(C(F)(F)F)C(F)(F)F,inactive,–
O=C(NC(=O)c1c(F)cccc1F)Nc1cc(Cl)c(OC(F)(F)C(F)C(F)(F)F)cc1Cl (stereo not given),inactive,–
BrCCCCBr,inactive,–
CC1(C)[C@H](/C=C2\CCSC2=O)[C@@H]1C(=O)OCc1coc(Cc2ccccc2)c1,inactive,–
CCOC(=O)Cc1ccccc1,inactive,–
O=c1oc2ccccc2c(O)c1C(CC(O)c1ccc(-c2ccc(Br)cc2)cc1)c1ccccc1 (stereo not given),inactive,–
CCCCCCCCCCCCN(C)C,inactive,–
CC(=O)CN(CC(C)=O)N=O,inactive,–
CC(C)CP(=S)(S)CC(C)C,inactive,–
CS(=O)(=O)c1ccc(C(=O)C2C(=O)CCCC2=O)c(Cl)c1COCC(F)(F)F,–,27.3 µM (active)
O=[N+]([O-])c1cccc2ccccc12,inactive,–

SMILES,outcome,AC50
CCCCCCCCCCBr,inactive,–
O=C(CCl)Nc1ccccc1,inactive,–
CCOP(=O)(OCC)OC(=CCl)c1ccc(Cl)cc1Cl,–,11.1 µM (active)
N#CCCC(Br)(C#N)CBr (stereo not given),inactive,–
Cc1ccc(CCl)cc1,inactive,–
C[As+](C)(C)CC(=O)[O-],inactive,–
Nc1cccnc1,inactive,–
Cc1cc(SCc2sc(-c3ccc(C(F)(F)F)c(F)c3)nc2C)ccc1OCC(=O)O,inactive,–
O=S(=O)(C(Cl)(Cl)Cl)C(Cl)(Cl)Cl,inactive,–
O=C(CCl)NCO,inactive,–
O=C(Cl)OCCOCCOC(=O)Cl,inactive,–
[F][Sn]([c]1ccccc1)([c]1ccccc1)[c]1ccccc1,–,0.0177 µM (active)
O=NN1CCOCC1,inactive,–
CCCCN(CCCC)C(=S)S,inactive,–
CC(C)N(C(=O)CCl)c1ccccc1,inactive,–
Oc1c(Br)cc(Br)cc1Br,–,24.9 µM (active)
CN(N=O)c1ccc([N+](=O)[O-])cc1,inactive,–
CN(C1CCCCC1)C1CCCCC1,inactive,–
CCCCOC(C)=O,inactive,–
Cc1ccccc1OP(=O)(Oc1ccccc1C)Oc1ccccc1C,–,3.04 µM (active)

# From PubChem BioAssay (EPA / NIEHS)
